Laboratory results reported in PubChem BioAssay (NCI).
Several values for one entry are separate records, joined by “and”; a condition that tells them apart may be missing. Equal values may be shown once. Compounds without any hit were thinned out: in the full panel of roughly 79,000, 15% have a hit. Values without a mark were called inactive. Activity calls are given as the source filed them. Cut-off read from the data, not from the text of the source: active = growth inhibition above about 70%; inactive = the rest.

Assays:
[1] = NCI Yeast Anticancer Drug Screen. Data for the rad50 strain (AID 155);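 note: 0% = growth of vehicle-only cultures of the same strain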; conditions: S. cerevisiae rad50 strain growth inhibition, hits give high values; at 50.0 µM unless noted
Procedure, shortened: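 Vehicle-treated cultures provide the reference for the growth inhibition reported for compound-exposed, repair-deficient yeast.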

[2] = NCI Yeast Anticancer Drug Screen. Data for the mec2-1 strain (AID 157); conditions: S. cerevisiae mec2-1 strain, hits give high values; at 50.0 µM unless noted
Procedure, shortened: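 Compounds were applied to mec2-1 yeast cells. Their growth was then compared with that of vehicle-treated cultures to give growth inhibition.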

[3] = NCI Yeast Anticancer Drug Screen. Data for the sgs1 mgt1 strain (AID 161);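 note: 0% = growth of cultures given vehicle only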; conditions: S. cerevisiae sgs1 mgt1 strain, hits give high values; at 50.0 µM unless noted
Procedure, shortened: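 Growth of a repair-deficient yeast mutant was monitored after compound treatment and expressed as inhibition relative to vehicle-treated cultures.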

[4] = NCI Yeast Anticancer Drug Screen. Data for the cln2 rad14 strain (AID 165);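 note: 0% = growth equal to vehicle treated cultures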; conditions: S. cerevisiae cln2 rad14 strain, hits give high values; at 50.0 µM unless noted
Procedure, shortened: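 Strain: cln2 rad14 yeast, altered in cell cycle control and DNA damage repair. Read-out: growth inhibition vs vehicle.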

[5] = NCI Yeast Anticancer Drug Screen. Data for the bub3 strain (AID 167); conditions: S. cerevisiae bub3 mutant strain, hits give high values; at 50.0 µM unless noted
Procedure, shortened: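 Mutant yeast screening strain plus compound; vehicle-treated cultures serve as the 0% inhibition reference.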

[6] = NCI Yeast Anticancer Drug Screen. Data for the mlh1 rad18 strain (AID 175); conditions: S. cerevisiae mlh1 rad18 strain growth inhibition, hits give high values; at 50.0 µM unless noted
Procedure, shortened: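 A repair-deficient yeast strain is exposed to test compound, and growth is scored relative to vehicle-treated controls.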

| SMILES | growth inhibition [1] | growth inhibition [2] | growth inhibition [3] | growth inhibition [4] | growth inhibition [5] | growth inhibition [6] |
| --- | --- | --- | --- | --- | --- | --- |
| CCCOC(CCC(=O)NC(C)(C)C)CC(=O)NC(C)(C)C (stereo not drawn) | 5.85% | 5.45% | 6.9% | 4.15% | 0.55% | -9.9% |
| O=C(Cl)C(=O)c1c[nH]c2ccccc12 | 6.2% | -1.95% | -3% | 1.65% | -33.6% | -12.5% |
| O=C(O)COc1ccc([N+](=O)[O-])cc1[N+](=O)[O-] | 20.9% | 14% | 22.4% | 7.95% | 3.95% | 16.6% |
| O=P(O)(O)OP(=O)(O)O | -15.3% | -15.1% | -2.4% | -12.1% | -54.6% | 25.8% |
| S=c1c2[nH]cnc2ncn1CCSC1=NC=NC2=NC=NC21 (stereo not drawn) | 27.8% | -23.6% | -26.9% | -22.8% | -55% | -8.6% |
| CC1=Cc2cccc(C)c2C(=O)C1=O | 93.6% (active) | 95.2% (active) | 94.5% (active) | 92.8% (active) | 93.8% (active) | 93.2% (active) |
| CCCCCCCCCCCC(=O)OC(COCCC(C)C)COCCC(C)C | -2.9% | -5.05% | -3.15% | -12.1% | -11.9% | 12.1% |
| O=[N+]([O-])/C=C/c1cn(CCCCCCCCCCCCn2cc(/C=C/[N+](=O)[O-])c3ccccc32)c2ccccc12 | -1.5% | -24.6% | -3.9% | 6.45% | -19.4% | -13.6% |
| Nc1ccc(NC(=O)Nc2ccccc2)cc1 | 5.65% | -19.2% | -0.7% | -32.4% | -22.3% | -15.1% |
| CCN(CC)CCN=Cc1ccccc1OC | 15.9% | -29.5% | -3.85% | 3.15% | 11.3% | 15.2% |
| O=c1nc(NCc2ccco2)ccn1C1OC(CO)C(O)C1O (stereo not drawn) | 12.3% | 9.45% | 12.6% | 13.9% | -0.2% | 14.6% |
| CC1CCC(c2cc(-c3ccccc3)n(-c3ccccc3)n2)CC1 (stereo not drawn) | -6.25% | 6.05% | -2.35% | -26.4% | -17.4% | -6.15% |
| Cn1c(=O)[nH]c2ccc(Cl)cc2c1=O | 2.75% | -5.85% | -3.25% | -67.8% | 8.15% | 5.85% |
| O=C1NC(=O)[C@@]2(CC[C@@H](O)C2)c2ccncc21 | 3.55% | -42.6% | -10.2% | 16.4% | -33.2% | -86.5% |
| O=C(/C=C/c1ccc(O)c(O)c1)OC1CC(O)(C(=O)O)CC(O)C1O (stereo not drawn) (tested in a mixture with another compound) | -26.6% | -13.9% | -9.35% | -17.1% | 4% | -12.3% |
| O=C1NC(=O)C2C3OC(C(Cl)C3Cl)C12 (stereo not drawn) | 0.8% and 18.2% | -19.5% and 11.5% | -7.85% and 12.5% | 20.4% and 42.7% | -4.95% and 7.95% | -7.85% and -1.25% |
| CC1=C(CCC(=O)O)c2cc3nc(cc4[nH]c(cc5[nH]c(cc1n2)c(C)c5C1CC1C(=O)O)c(C)c4C1CC1C(=O)O)C(C)=C3CCC(=O)O (stereo not drawn) | 0.35% | 22.4% | 30.3% | -0.6% | 13.2% | 25.1% |
| Brc1ccccc1C#Cc1ccccc1Br | 0.7% | -4.6% | 16.3% | -1.25% | 10.1% | 19.1% |
| Cc1cccc2oc3c(c(=O)c12)CC(O)C(C)(C)O3 (stereo not drawn) | 15.6% | -3.85% | 20.7% | -7.85% | 5.65% | -45% |
| O=C1CN(CCN2CC(=O)N(CN3CCOCC3)C(=O)C2)CC(=O)N1CN1CCOCC1 | 9.55% | 3% | 2.6% | 3.8% | -16.1% | 83.9% (active) |
| COc1ccc(CCNC(=O)CCN2C(=O)CCC2=O)cc1OC | 8.7% | -12.8% | 1.55% | -3.25% | -14.8% | -2.9% |
| Cc1ccccc1C(=O)NCC(=O)O | 10.8% | -28.1% | 8.2% | 3.65% | -4.1% | 12.3% |
| CC(C)(CBr)CC(=O)NC1CCCCC1 | -22% | 5.8% | 3.3% | 1.8% | 10.2% | 50% |
